KB-3-1 tox – qHTS assay for MDR1-selective chemotherapeutics: Primary screen using the parental adenocarcinoma cell KB-3-1; KB-3-1 viability, CellTiter-Glo ATP luminescence, 72 h; Potency, µM (top dose mostly 46.1 µM), usual class: cytotoxic; actives 1.4% (n = 400,000); also: % is scaled to controls: 0 for no effect and ±100 for the full control effect; nearly all actives have a fitted effect of over 60% in size
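72 h, 37 °C compound treatment of KB-3-1 parental cells; CellTiter-Glo added, 10 min, luminescence read. Data corrected against DMSO-only plates and normalized before curve fitting.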
KB-V1 MDR tox – qHTS assay for MDR1-selective chemotherapeutics: Primary screen using the drug-selected MDR subline cells KB-V1 | KB-V1 MDR cells viability, CellTiter-Glo, 72 h | Potency, µM (top dose mostly 46.1 µM), most hits filed as cytotoxic | actives 3.4% (n = 400,000) | AID 1347076, 2019; also: % is scaled to controls: 0 for no effect and ±100 for the full control effect; nearly all actives have a fitted effect of over 60% in size
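Cells of the MDR subline KB-V1 are plated, dosed with compound at multiple concentrations, and incubated 72 h at 37 degrees C; CellTiter-Glo is then added and luminescence read after 10 min.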
HT1080-NT tox – qHTS for induction of synthetic lethality in tumor cells producing 2HG: qHTS for the HT-1080-NT fibrosarcoma cell line; actives 1.6% (n = 360,000); Potency, µM (doses to about 46.1 µM), inactives show at the highest dose activity, negative = less viability, actives largely listed as cytotoxic; HT-1080-NT fibrosarcoma viability, CellTiter-Glo ATP luminescence, 48 h; AID 686970, 2013;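 also: NT is the 2HG producing partner of a matched IDH1 knockdown line; 0% = DMSO-treated cells and -100% = media-only wells without cells; nearly all actives have a fitted effect of over 55% in size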
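Compounds were tested in concentration-response format on HT-1080-NT cells for 48 hours at 37 degrees C. Cell viability came from CellTiter-Glo luminescence; curves were classified by r2, response magnitude and activity.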
HT1080 IDH1KD tx – qHTS for induction of synthetic lethality in tumor cells producing 2HG: qHTS for the HT-1080-IDH1KD cell line. Potency, µM (top dose mostly 46.1 µM), without a hit: at the highest dose activity, negative = toxicity, usual class: cytotoxic. HT-1080 IDH1 knockdown viability, ATP luminescence, 48 h. actives 2% (n = 360,000);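 also: 0% = DMSO wells and -100% = cell-free medium wells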
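IDH1KD HT-1080 cells, 750/well, RPMI + 5% FBS; compound pinned after 2 h settling; 48 h, 37 °C; CellTiter-Glo luminescence; % activity normalised to DMSO and no-cell wells; curves fitted, classed by r2 and efficacy.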
SW480 rerep – A quantitative high throughput screen for small molecules that induce DNA re-replication in SW480 colon adenocarcinoma cells | SW480 DNA re-replication, Hoechst DNA content imaging, 48 h | Potency, µM (series often up to 46.1 µM), for the others: top-dose re-replication activation, hits mostly activators | actives 1.8% (n = 340,000) | AID 624297, 2012; also: % of control where 0% means no effect; nearly all actives have a fitted effect of over 55% in size
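SW480 cells exposed to compounds for 48 hr at 37 C, 5% CO2, then Hoechst-stained 40 min. Nuclear DNA content imaged by fluorescence scanning (405 nm excitation, 500-530 nm emission); re-replication scored as increased high-intensity nuclei.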
MCF10A rereplic – A quantitative high throughput screen for small molecules that induce DNA re-replication in MCF 10a normal breast cells; MCF 10A DNA re-replication, Hoechst nuclear intensity, 48 h; Potency, µM (top dose mostly 46.1 µM), for the others: at the highest dose activity, positive = re-replication, actives largely listed as activators; actives 2.9% (n = 350,000); also: % of control where 0% means no effect; nearly all actives have a fitted effect of over 50% in size
* = called active by the depositor; i = inactive; u = inconclusive; x = no result given; [ ] = dose if it differs, or a comment. Sampled rows, rich in hits. Any-hit rate of the full collection: about 7.9%. Calls follow the shape of the dose curve; as a rule, active = well fitted curve in the direction sought with a large enough effect; inconclusive = small, poorly fitted or top-dose-only effect, or another doubt; inactive = no such curve, though single readings can be large; an effect the other way counts as inactive or inconclusive. Potency is read from the fitted curve at half-maximal effect.

SMILES	KB-3-1 tox	KB-V1 MDR tox	HT1080-NT tox	HT1080 IDH1KD tx	SW480 rerep	MCF10A rereplic
CCCNC(=O)C1CCN(S(=O)(=O)c2ccc3c(c2)CCCN3C(C)=O)CC1	i	i	x	x	x	x
O=[N+]([O-])c1ccc(/C=N/n2cnc3ccccc32)s1	u	u	u	u	4.1µM*	u
O=C(Nc1nc(-c2cc(Cl)sc2Cl)cs1)c1ccc(Br)s1	21µM*	u	15%	5%	-7%	u
CCn1ccc(C(=O)NC2CCCC2)n1	i	i	1%	9%	2%	2%
COc1cc(/C=C/C(=O)c2ccc(C)cc2)ccc1OCC#N	u	15µM*	u	21µM*	16µM*	u
Cc1ccccc1CN1[C@H]2CCCC[C@@H]2OCCS1(=O)=O	i	u	x	x	x	x
COc1ccc(C)cc1S(=O)(=O)N1CCN(S(=O)(=O)c2cc(C)ccc2OC)CC1	i	u	-1%	1%	-3%	-6%
CCCSc1nnc(NC(=O)Nc2ccc(C)cc2)s1	i	i	10%	12%	19%	10%
Cc1cc(C)cc(NC(=O)C2CCN(c3cc(C)nc4c(-c5ccc(Cl)cc5)c(C)nn34)CC2)c1	i	u	x	x	x	x
O=C1N(Cc2ccc(F)cc2Cl)c2ccccc2C12OCCCO2	u	18µM*	-4%	-2%	5%	24%
O=C(Nc1ccc(OC(F)(F)F)cc1)c1cc(S(=O)(=O)N2CCCCC2)ccc1N1CCOCC1	i	i	-15%	-11%	x	x
Nc1nc(Cl)cc(Sc2ccc3ccccc3c2)n1	u	u	u	16µM*	u	u
Cc1nc(Nc2ccc(O)cc2)c2c3c(sc2n1)CCCC3	i	i	u	-24%	4%	u
Cc1ccc(C)c(N2CCN(C(=O)c3ccc(CS(=O)(=O)c4ccc(Br)cc4)o3)CC2)c1	u	i	x	x	x	x
Cc1ccc(-c2nnn(CC(=O)N(CC(=O)NC3CCCCC3)c3ccc(F)c(Cl)c3)n2)o1	u	u	u	18µM*	0%[9.22 µM]	u
CCOc1ccc(NC(=O)Cn2ccn3nc(-c4ccc(OC)c(OC)c4)cc3c2=O)cc1	i	i	x	x	x	x
CCOc1c(Br)cc(C2C=C(C(=O)O)Nc3ncnn32)cc1OC (centres undefined)	i	u	x	x	x	x
O=C(CCNS(=O)(=O)c1ccc2c(c1)CCCC(=O)N2)NCc1ccccc1Cl	i	i	x	x	x	x
Cc1cc(NC(=O)CSc2nnc(-c3ccoc3C)o2)no1	i	i	11µM*	6.3µM*	21µM*	24%
C/C=C/c1ccc(OCCCCN2CC(C)CC(C)C2)c(OC)c1 (centres undefined)	u	u	23µM*	21µM*	u	u
O=C(NC(Cc1c[nH]c2ccccc12)C(=O)Nc1ccc(F)c([N+](=O)[O-])c1)c1cccs1 (centres undefined)	u	6.5µM*	u	u	u	u
CCCn1c(=O)c(C(=O)NNS(=O)(=O)c2ccc(C)cc2)c(O)c2ccccc21	u	u	u	33µM*	3%	u
Clc1cccc(CNc2nnnn2-c2ccccc2)c1	u	23µM*	-5%	-14%	-3%	u
Cc1cccc(OCCN2CSC(=S)N(C)C2)c1	8.2µM*	10µM*	18µM*	u	u	5.8µM*
Cc1ccc(S(=O)(=O)N(CC2CO2)c2cc(Cl)ccc2Cl)cc1 (centres undefined)	u	u	u	23µM*	u	u
SMILES	KB-3-1 tox	KB-V1 MDR tox	HT1080-NT tox	HT1080 IDH1KD tx	SW480 rerep	MCF10A rereplic
Cc1cccc(/C=C2/Sc3ccc(C(=O)NCCN4CCCC4)cc3NC2=O)c1	i	i	8%	-4%	u	u
COc1ccccc1COCC(O)CNCCc1ccc(C(F)(F)F)cc1 (centres undefined)	i	i	-12%	-15%	u	12%
CCOC(=O)C1CCCN(c2c(C(=O)c3ccccc3)cnc3ccc(F)cc23)C1 (centres undefined)	i	i	x	x	x	x
COC(=O)c1ccc(OC)c(Cn2c(=O)n(-c3ccc(C)cc3)c(=O)c3c2cnn3C)c1	i	i	x	x	x	x
CCOc1ncccc1C(=O)N1CCN(c2cc(Cl)ccc2C)CC1	2.1µM*	0.82µM*	1µM*	1.3µM*	0.65µM*	15µM*
NC(Cc1ccc(Cl)cc1)c1csc(Nc2ccc(C(=O)NCCCO)cn2)n1 (centres undefined)	i	i	15µM*	u	x	x
Cc1cc(C)n(-c2nc(N(C)C)nc(N(C)C)n2)n1	i	i	7.1µM*	6.3µM*	1%	-5%
c1ccc(CNc2nc3ccccc3[nH]2)cc1	i	i	u	-2%[9.24 µM]	u	u
Cc1ccc(S(=O)(=O)CCC(=O)c2ccc(O)cc2O)cc1	u	i	-4%	3%	u	18µM*
CC(C)CN(CC(C)C)c1ccc(/C=N/n2cnnc2)cc1[N+](=O)[O-]	u	21µM*	-14%	-1%	-8%	u
CCc1ccc(/C=C/C(=O)C2C(=O)c3ccccc3C2=O)cc1	i	i	u	u	u	u
O=C1NCCN(Cc2ccoc2)C1CC(=O)N(CCO)Cc1ccccc1 (centres undefined)	i	i	15%	1%	18µM*	-5%
Cc1cc(/C=N/NC(N)=S)c(C)n1-c1ccc(Cl)cc1	i	i	-21%	-20%	u	8.2µM*
CCOC(=O)c1ccc(NC(=O)c2ncn3c2C(=O)NC[C@@H]3C)cc1	i	u	9%	-8%	x	x
COc1ccc(CCN2C(=O)N(c3cccc(C)c3)C(=O)C2CC(=O)Nc2ccccc2)cc1OC (centres undefined)	i	i	x	x	x	x
Cc1ccccc1OC1C(=O)N(Cc2ccc3c(c2)OCO3)C1c1sccc1C (centres undefined)	i	i	u	13µM*	1%	u

High-throughput results (PubChem BioAssay)
